FBW7 activator = human FBW7 E3 ligase activation, primary screen; Q969H0; AlphaScreen FBW7–phospho-cyclin E peptide binding, activator screen; normalized activity (activation), % at 26.1 µM; 650,000 compounds, 0.13% hits; AID 1259310; in the data active = normalized activity above about 1.9%;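 note: purified mutant Fbw7 with reduced substrate affinity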
TEAD-YAP inh = TEAD-YAP interaction inhibition; HEK-TIYL cells, TEAD-Gal4/YAP UAS-luciferase luminescence; inhibition, % at 9.12 µM; 640,000 compounds, 1.4% hits; in the data active = inhibition above about 32%
GPR151 activ = activates the human receptor GPR151; Q8TDV0; PathHunter beta-arrestin GPR151 cells, luminescence; activation, % at 11.2 µM; 650,000 compounds, 1% hits; in the data active = activation above about 4.9%
Target sequence (Q8TDV0 whole entry, looked up): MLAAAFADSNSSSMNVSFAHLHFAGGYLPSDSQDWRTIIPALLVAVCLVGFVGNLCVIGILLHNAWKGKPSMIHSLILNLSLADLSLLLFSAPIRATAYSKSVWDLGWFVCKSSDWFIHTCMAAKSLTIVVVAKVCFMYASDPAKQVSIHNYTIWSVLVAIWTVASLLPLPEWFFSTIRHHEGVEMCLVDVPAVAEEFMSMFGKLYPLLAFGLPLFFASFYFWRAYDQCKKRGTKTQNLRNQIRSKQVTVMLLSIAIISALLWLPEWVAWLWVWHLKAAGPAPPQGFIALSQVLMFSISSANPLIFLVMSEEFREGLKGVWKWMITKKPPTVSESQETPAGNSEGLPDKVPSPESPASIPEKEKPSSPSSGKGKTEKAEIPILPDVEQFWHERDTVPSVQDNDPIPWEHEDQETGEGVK
MITF inh = human MITF inhibition, primary screen | O75030 | AlphaScreen MITF homodimerization, bead proximity signal | inhibition, % at 2.6 µM | AID 1259374 | 650,000 compounds, 0.91% hits; in the data active = inhibition above about 50%
GPR151 conf act = confirmation of human GPR151 activators. shares compounds with GPR151 activ. GPR151 PathHunter beta-arrestin cells, luminescence, 90 min; % of EA-reagent control over plate median. activation, % at 11.2 µM. 6,700 tested, under 10 active. AID 1508609;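 active = mean percent activation across replicates above the confirmation screen cutoff of 4.91%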
GPR119 ag = activates human GPR119 in a GPR151 counter-screen. shares compounds with GPR151 activ. GPR119 PathHunter beta-arrestin cells, luminescence, 90 min; 0 = compound-well median, 100 = enzyme-acceptor control. activation, % at 11.2 µM. 6,700 compounds, 0.3% hits;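 active = mean percent activation in the counterscreen above 29.09%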;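 note: counterscreen on off-target GPR119 to flag nonselective hits from the GPR151 activator screen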
Hits are given with their value; ! = a repeat was not active. This is a sample that favours compounds with a hit; in the whole collection about 3.5% have one here.

How did CCc1ccc(NC(=O)c2ccc(NCc3ccccc3OC)c([N+](=O)[O-])c2)cc1 do in these assays?
FBW7 activator: inactive; TEAD-YAP inh: inactive; GPR151 activ: inactive; MITF inh: inactive

How did O=C(Nc1ccncc1)c1cccs1 do in these assays?
FBW7 activator: inactive; TEAD-YAP inh: inactive; GPR151 activ: inactive; MITF inh: inactive

What do the screens show for `COc1ccc2c(CN3C(=O)C(=O)N(C4CCCC4)C3=O)cc(=O)oc2c1`?
FBW7 activator: inactive; TEAD-YAP inh: inactive; GPR151 activ: 10; MITF inh: inactive; GPR151 conf act: inactive; GPR119 ag: inactive

What do the screens show for `COC(=O)CCC(=O)Nc1sc(C)c(C)c1C(N)=O`?
FBW7 activator: inactive; TEAD-YAP inh: inactive; GPR151 activ: inactive; MITF inh: inactive

How did Cc1cccc(-c2nc(CS(=O)CC(=O)NC(C)c3ccccc3)c(C)o2)c1 (configuration not stated) do in these assays?
FBW7 activator: inactive; TEAD-YAP inh: inactive; GPR151 activ: 7.2; MITF inh: inactive; GPR151 conf act: inactive; GPR119 ag: inactive

What do the screens show for `CC(C(=O)O/N=C(\N)c1ccncc1)c1ccc([N+](=O)[O-])cc1` (configuration not stated)?
FBW7 activator: inactive; TEAD-YAP inh: inactive; GPR151 activ: 21; MITF inh: inactive; GPR151 conf act: inactive; GPR119 ag: inactive

Results for CC1C=CCC2C(=O)N(c3ccc([N+](=O)[O-])cc3)C(=O)C12 (configuration not stated) ?
FBW7 activator: inactive; TEAD-YAP inh: inactive; GPR151 activ: inactive; MITF inh: inactive

What do the screens show for `CCCC(=O)Nc1ccc(NC(=O)c2ccc(I)cc2)cc1`?
FBW7 activator: inactive; TEAD-YAP inh: inactive; GPR151 activ: 10.0; MITF inh: inactive; GPR151 conf act: inactive; GPR119 ag: inactive

Results for O=C(NCCCNc1ccc([N+](=O)[O-])cc1)c1ccc(F)cc1 ?
FBW7 activator: inactive; TEAD-YAP inh: inactive; GPR151 activ: 5.7; MITF inh: inactive; GPR151 conf act: inactive; GPR119 ag: inactive

What do the screens show for `COCc1cc(C)nc2oc(C(=O)c3ccccc3)c(N)c12`?
FBW7 activator: inactive; TEAD-YAP inh: inactive; GPR151 activ: 5.7; MITF inh: inactive; GPR151 conf act: inactive; GPR119 ag: inactive

How did COCCNc1nc2ccccn2c(=O)c1/C=C1\SC(=S)NC1=O do in these assays?
FBW7 activator: inactive; TEAD-YAP inh: inactive; GPR151 activ: 5.0!; MITF inh: inactive; GPR151 conf act: inactive; GPR119 ag: inactive

Results for Cc1cc(C)n(CCCNCC(O)COCc2ccccc2)n1 (configuration not stated) ?
FBW7 activator: inactive; TEAD-YAP inh: inactive; GPR151 activ: inactive; MITF inh: inactive

What do the screens show for `O=C(O)Cc1ccc(NCc2ccccc2F)cc1`?
FBW7 activator: inactive; TEAD-YAP inh: inactive; GPR151 activ: inactive; MITF inh: inactive

How did CC1Cc2cc(S(=O)(=O)CCC(=O)Nc3ccccc3Cl)ccc2N1C(=O)C1CC1 (configuration not stated) do in these assays?
FBW7 activator: inactive; TEAD-YAP inh: inactive; GPR151 activ: 5.2; MITF inh: inactive; GPR151 conf act: inactive; GPR119 ag: inactive

How did CC(C)(C)C(=O)NCCCNc1ccc([N+](=O)[O-])cc1Cl do in these assays?
FBW7 activator: inactive; TEAD-YAP inh: inactive; GPR151 activ: inactive; MITF inh: inactive

Results for COc1ccc(CCNC(=O)c2cnc(Nc3nccc4ccccc34)s2)cc1 ?
FBW7 activator: inactive; TEAD-YAP inh: inactive; GPR151 activ: 5.8; MITF inh: inactive; GPR151 conf act: inactive; GPR119 ag: inactive

What do the screens show for `Cc1csc(NC(=O)CSc2nnc(CSCc3ccc(F)cc3)n2C)n1`?
FBW7 activator: inactive; TEAD-YAP inh: inactive; GPR151 activ: 5.1; MITF inh: inactive; GPR151 conf act: inactive; GPR119 ag: inactive

What do the screens show for `Cc1csc(S(=O)(=O)N2CCC(CO)(Cc3ccccc3Cl)CC2)c1`?
FBW7 activator: inactive; TEAD-YAP inh: inactive; GPR151 activ: 27; MITF inh: inactive; GPR151 conf act: inactive; GPR119 ag: inactive

What do the screens show for `C=CCNC(=O)Cn1nnc2ccccc2c1=O`?
FBW7 activator: inactive; TEAD-YAP inh: inactive; GPR151 activ: inactive; MITF inh: inactive

From PubChem BioAssay
